Our source for the Potency values is PubChem BioAssay AID504848 (National Center for Advancing Translational Sciences (NCATS), 2011).

About 1,400 (61%) of roughly 2,300 compounds were called active. Inconclusive results (about 29%) are left out. Calls follow the shape of the dose curve; as a rule, active = well fitted inhibition curve with a large enough effect; inconclusive = small, poorly fitted or top-dose-only effect, or effect the other way; inactive = no such curve, though single readings can be large or run the other way. So high a share suggests a set chosen from earlier hits. The list shows a part of the results.
Potency is read from the fitted curve at half-maximal effect.

The experiment can be described thus: Confirmation screen for delayed death inhibitors of the malarial parasite plastid, 96 hour incubation. Also: nearly all actives have a fitted effect of over 60% in size. The conditions noted are these: P. falciparum luciferase growth in erythrocytes; series mostly up to 28.7 µM. An outline of the steps: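 Erythrocytes infected with luciferase-expressing P. falciparum (2% hematocrit, 0.1% parasitemia final) in RPMI 1640 with 0.5% Albumax, exposed to compounds 96 h at 37 C, 5% CO2. Growth inhibition read as decreased luciferase luminescence.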
For `CN(Cc1ccc(Cl)c(Cl)c1)C(=O)C1=CC=CN2CCS(=O)(=O)N=C12`, the Potency is 5.01 µM (active).
Then `Cc1ccc(C(=O)c2cc([N+](=O)[O-])ccc2N2CCOCC2)c(C)c1`, with 14.1 µM (active); and `C#CCOCCOCCOCCNc1nc(N2CCN(C(=O)Cn3cc(CC(C)O)nn3)CC2)nc(N2CCN(C(=O)[C@H](C)n3cc(CCCN=C(N)N)nn3)CC2)n1` (some centres not stated), with 15.8 µM (active).
As for `COc1ccc(OC)c(NC(=O)c2nc(S(=O)(=O)Cc3ccccc3)ncc2Cl)c1`, the Potency result is “inactive”.
As to `CN(c1ccccc1)S(=O)(=O)c1ccc(NC(=O)c2nc(S(C)(=O)=O)ncc2Cl)cc1`, the Potency entry is “inactive”.
Then `CCCCCCC1C(C#N)=C(N)OC2=C1C(=O)CCC2` (configuration not stated), with “inactive”; and `COC(=O)[C@H](Cc1ccccc1)N(C)S(=O)(=O)c1cccc(S(=O)(=O)N(C)[C@@H](Cc2ccccc2)C(=O)OC)c1`, with 14.1 µM (active); and `CCN(CCN1CCCC1)C(=O)c1cc(COc2ccccc2SC)on1`, with 12.6 µM (active).
The value for `CCN(CC(=O)Nc1c(F)cccc1F)C(=O)c1ccc(S(=O)(=O)NCc2ccco2)cc1` was “inactive”; that for `COc1ccc(CN(C(=O)c2oc3ccc(F)cc3c2C)C2CCS(=O)(=O)C2)cc1` (configuration not stated) was 14.1 µM (active); that for `CCOC(=O)c1c(-c2ccc(-c3ccccc3)cc2)csc1NC(=O)c1cccc(N2C(=O)CCC2=O)c1` was 2.24 µM (active).
Turning to `O=C(CNC(=O)c1cccc(F)c1)N/N=C/c1ccc([N+](=O)[O-])s1`, the Potency entry was “inactive”.
The value for `CN(C(=O)CN1C(=O)CCSc2ccc(S(=O)(=O)N3CCCC3)cc21)c1ccccc1` was 7.94 µM (active); that for `COc1cc(C(=O)NCc2ccncc2)cc(Br)c1OCc1ccccc1` was 8.91 µM (active).
Then `COc1ccccc1N1CCN(CCC(=O)Nc2ccc(F)cc2)CC1`, with 12.6 µM (active); and `O=C(CCN1C(=O)/C(=C/c2ccccc2)SC1=S)NCCc1ccc(O)cc1`, with “inactive”; and `Cc1ccc(NC2=C/C(=N\S(=O)(=O)c3cccs3)c3ccccc3C2=O)c(C)c1`, with 0.0708 µM (active).
Consider `COc1ccc(C2c3c(ncn(CCN4CCOCC4)c3=N)Oc3ccc4ccccc4c32)cc1OC` (configuration not stated), for which the Potency is 2 µM (active).
Consider `COc1cc2c(cc1OC)CN(C(=O)COc1ccccc1[N+](=O)[O-])CC2`, for which the Potency was 14.1 µM (active).
The value for `CCC1S/C(=N/N=C/c2ccco2)N(Cc2ccccc2C)C1=O` (configuration not stated) was 10 µM (active).
Then `Cc1cc(C)c(C(=O)/C=C/c2cccc3ccccc23)c(=O)[nH]1`, with 6.31 µM (active); and `Cc1cccc(N(C)C(=O)CN(C)S(=O)(=O)c2ccc3c(c2)c(=O)n(C)c(=O)n3C)c1`, with 12.6 µM (active).
Then `CC(C)C1N=C(c2ccc3c(c2)OCO3)CC(c2ccccc2O)N1` (configuration not stated), with 14.1 µM (active); and `CCc1nnc(NC(=O)CSc2nc3cccnc3n2C2CCCCC2)s1`, with “inactive”; and `COc1cc(CNC2CCCCCCC2)ccc1OCC(N)=O`, with 12.6 µM (active).
Regarding `CC(C)(C)OC(=O)NCCCCCNC(=O)c1[nH]cnc1C(=O)Nc1nccs1`, the Potency was 7.08 µM (active).
Then `Cc1ccc(S(=O)(=O)Nc2cccc3ncccc23)s1`, with 3.98 µM (active); and `CCc1noc(C)c1C(=O)NC1CC(C)(C)Cc2c1cnn2-c1ccccc1` (configuration not stated), with 12.6 µM (active).
Consider `CN(C)c1ccc(NC(=S)NC23CC4CC(CC(C4)C2)C3)cc1`, for which the Potency is 1.58 µM (active).
As to `N#C/C(=C\c1ccc(-c2ccc(C(=O)O)cc2)o1)C(=O)Nc1ccc(F)cc1`, the Potency is 10 µM (active).
Then `Cc1ccc(C(=O)NCCn2ccc3ccccc32)cc1[N+](=O)[O-]`, with “inactive”.
Turning to `CCC(=O)N1CCc2cc(Br)cc(S(=O)(=O)NCc3ccco3)c21`, the Potency was 12.6 µM (active).
The value for `COc1ccc(CC(=O)NCC2CCCN(Cc3ccc(F)c(OC)c3)C2)cc1` (configuration not stated) was 7.08 µM (active); that for `Cc1c(NC(=O)c2ccc(Cl)c(S(=O)(=O)N3CCCCC3)c2)c(=O)n(-c2ccccc2)n1C` was 10 µM (active); that for `Cc1ccc(-c2cc(NC(=O)CCl)n(-c3ccccc3)n2)cc1` was 3.98 µM (active).
Then `CCCNC(=O)COC(=O)c1ccccc1C(=O)c1ccc(Cl)c([N+](=O)[O-])c1`, with 10 µM (active); and `CN(Cc1c(C(=O)N/N=C/c2cccc(O)c2)nnn1-c1nonc1N)c1ccccc1`, with “inactive”.
Take `COC(=O)c1ccccc1SC1CC(=O)N(c2ccccc2)C1=O` (configuration not stated): the Potency entry was “inactive”.
Then `Cn1nc([N+](=O)[O-])nc1Sc1nnc(-c2ccccc2)o1`, with 11.2 µM (active).
Take `CCC(=O)OC1C(N(C)C)CC(C)O[C@H]1O[C@H]1[C@H](C)[C@@H](O[C@H]2CC(OC)[C@@H](O)C(C)O2)[C@H](C)C(=O)O[C@@H](CC)[C@](C)(O)[C@@H](O)[C@H](C)C(=O)[C@@H](C)C[C@]1(C)O` (some centres not stated): the Potency was 10 µM (active).
The value for `C/C(=C\C(=O)OCCCCCCCCC(=O)O)C[C@@H]1OC[C@H](C[C@@H]2O[C@H]2[C@@H](C)[C@H](C)O)[C@@H](O)[C@H]1O` was 0.501 µM (active); that for `CCC1OC(=O)C[C@@H](O)[C@H](C)[C@@H](OC2OC(C)CC(N(C)C)C2O)[C@@H](CC=O)C[C@@H](C)C(=O)/C=C/[C@]2(C)OC2C1C` (some centres not stated) was 1.78 µM (active); that for `COc1ccc(C2c3[nH]c4ccccc4c3CCN2Cc2ccoc2)c(F)c1` (configuration not stated) was 12.6 µM (active).
The value for `COc1ccccc1CNC(=O)c1ccc(-c2ccccc2Cl)o1` was 6.31 µM (active).
Consider `O=C1/C(=C/c2ccccc2F)SC(=S)N1CC(=O)N1CCCCC1c1cccnc1` (configuration not stated), for which the Potency was 10 µM (active).
Regarding `CCN(CC)S(=O)(=O)c1cccc(NC(=O)c2cc(-c3cccs3)nn2-c2ccccc2)c1`, the Potency was 12.6 µM (active).
Then `CC(C)C[C@H](NC(=O)c1[nH]cnc1C(=O)N[C@@H](C)C(=O)OC(C)(C)C)C(=O)OC(C)(C)C`, with 10 µM (active); and `CC(=O)NC(=S)Nc1ccccc1C(=O)NC1CCCCC1`, with 12.6 µM (active); and `COc1ccc(/C=C2\CN(Cc3ccccc3)C/C(=C\c3ccc(OC)c(O)c3)C2=O)cc1O`, with 0.708 µM (active).
The value for `CS(=O)(=O)Nc1ccc(C2=NN(C(=O)c3ccco3)C(c3ccc(F)cc3)C2)cc1` (configuration not stated) was 10 µM (active).
Then `COc1ccccc1CCNC(=O)CCn1nc(C)c2c(C)n(-c3ccccc3)nc2c1=O`, with 7.94 µM (active).
Consider `O=C(c1cc(COc2ccc(F)cc2Cl)on1)N1CCN(C2CCCCC2)C(=O)C1`, for which the Potency is 11.2 µM (active).
Regarding `O=C(CCl)Nc1cccc2ncccc12`, the Potency was 3.55 µM (active).
Regarding `CN(Cc1nc2ccccc2c(=O)[nH]1)C(=O)c1cccc(S(=O)(=O)N2CCc3ccccc32)c1`, the Potency is 11.2 µM (active).
Then `CN(C)S(=O)(=O)c1ccc(NCC2COc3ccccc3O2)c([N+](=O)[O-])c1` (configuration not stated), with 12.6 µM (active); and `CCc1ccc(-c2cn(C3CCCCC3)c(=S)[nH]2)cc1`, with 6.31 µM (active); and `Cc1ccc(NC(=O)C(=Cc2ccc(C(=O)O)cc2)C(=O)Nc2ccc(C)cc2C)c(C)c1`, with 6.31 µM (active).
Then `CC1Cc2ccccc2N1CC(=O)Nc1ccc2c(c1)OCCCO2` (configuration not stated), with 15.8 µM (active); and `CN(C)S(=O)(=O)c1cc(NC(=O)C2=COCCO2)ccc1Cl`, with 10 µM (active); and `Cc1cccc[n+]1CC(=O)c1ccc(NC(=O)c2ccccc2)cc1`, with 5.01 µM (active).
The value for `Cc1nc([N+](=O)[O-])c(Br)n1CC(=O)c1ccc(Cl)cc1` was 7.94 µM (active); that for `O=C(c1cccc(Cl)c1)c1nn(-c2ccccc2)c(=O)cc1C(F)(F)F` was 6.31 µM (active).
Take `CCc1ccc(-c2nc3ccc(Br)cc3c(C(=O)O)c2C)s1`: the Potency result is “inactive”.
The value for `O=C(O)c1cc2ccccc2c(N=Nc2cccnc2)c1O` was 3.98 µM (active); that for `O=C(Nc1ccccc1SCC1CSc2nc3ccccc3c(=O)n21)c1ccccc1` (configuration not stated) was 12.6 µM (active); that for `Cc1c(NC(=O)C(C)Sc2nccn2C)c(=O)n(-c2ccccc2)n1C` (configuration not stated) was “inactive”.
Take `Cc1ccc(CN2CCC(n3nccc3NC(=O)c3ccccc3C)CC2)o1`: the Potency was 12.6 µM (active).
Take `COc1ccc(C)cc1NC(=O)CSCc1ccccc1C`: the Potency was 12.6 µM (active).
On to `CCOc1ccccc1CN1CCN(Cc2ccc3cccc(OC)c3n2)CC1CCO` (configuration not stated), for which the Potency is 12.6 µM (active).
The value for `Cc1ccc(Nc2cc(C)nc3ccc(C)cc23)cc1` was 10 µM (active); that for `O=C(CCN1C(=O)/C(=C/c2ccccc2Cl)SC1=S)N1CCOCC1` was 10 µM (active).
Then `Cc1ccc(-n2cc(CN3CCC(CO)(Cc4cccc(C(F)(F)F)c4)CC3)cn2)cc1`, with 7.94 µM (active); and `COc1ccc(CCNC(=O)c2cc3c(=O)n4cccc(C)c4nc3n(Cc3ccco3)c2=N)cc1OC`, with 11.2 µM (active).
Then `Cc1cccc(NCc2cccc3ccccc23)n1`, with 14.1 µM (active).
As for `COc1cc([N+](=O)[O-])c(OC)cc1SCc1n[nH]c(=S)n1-c1ccc(F)cc1`, the Potency is 15.8 µM (active).
The value for `O=C(NC(Cc1ccccc1)c1nc2ccccc2[nH]1)C1CC(=O)N(c2ccc3c(c2)OCCO3)C1` (configuration not stated) was 14.1 µM (active); that for `CC1CCN(C(=O)Cn2c(=O)oc3cc(S(=O)(=O)N4CCCCC4)ccc32)CC1` was 12.6 µM (active); that for `CCOC(=O)Cn1c(S(=O)(=O)Cc2cccc(F)c2)nc(-c2ccccc2)c1-c1ccccc1` was 7.08 µM (active).
The value for `O=C(O)C1CC=CCC1C(=O)Nc1ccc(S(=O)(=O)N2CCCc3ccccc32)cc1` (configuration not stated) was “inactive”.
Take `CCCCCCn1ccc(=N)cc1`: the Potency is 3.55 µM (active).
Then `O=C(COC(=O)c1c2c(nc3ccccc13)CCN(Cc1ccccc1)C2)Nc1c(F)cccc1F`, with 5.01 µM (active).
As for `Cn1cc([N+](=O)[O-])c(C(=O)Nc2ccn(C34CC5CC(CC(C5)C3)C4)n2)n1`, the Potency entry is “inactive”.
`Cc1oc(/C=N/NS(=O)(=O)c2ccccc2)cc1Br`: the Potency result is “inactive”.
Consider `O=c1cc(CSc2ccc(Cl)cc2)nc(-c2ccccn2)[nH]1`, for which the Potency was 3.16 µM (active).
Then `CCC(CC)COC(=O)C1=C(C)NC(=O)NC1c1ccccc1Br` (configuration not stated), with 10 µM (active).
`COc1cc(C(=O)/C=C/c2cccnc2)ccc1O`: the Potency was 5.01 µM (active).
The value for `O=C(CCl)N1CCN(CC(=O)N2CCCC2)CC1` was 14.1 µM (active).
The value for `Nc1ccc2nc(-c3ccc(-c4nc5ccc(N)cc5[nH]4)cc3)[nH]c2c1` was 5.62 µM (active); that for `CC(SC#N)C(=O)C12CC3CC(CC(C3)C1)C2` (configuration not stated) was 12.6 µM (active).
The value for `NC(=O)CC(NC(=O)Cc1ccc(Br)cc1)c1ccc(NC2CC3CCC2C3)c([N+](=O)[O-])c1` (configuration not stated) was 12.6 µM (active).
On to `COc1ccc(C(=O)/C=C/C(=O)N(CC(=O)NC2CCCCC2)CC2CCCO2)c(O)c1` (configuration not stated), for which the Potency is 12.6 µM (active).
For `N#Cc1c(SCC(=O)Nc2ccc(C(F)(F)F)cc2)sc2c(O)cc(=O)[nH]c12`, the Potency is 0.0891 µM (active).
